Laboratory results: PubChem BioAssay AID463173 (ICCB-Longwood Screening Facility, Harvard Medical School, 2010)
Screen size: about 52,000 compounds; about 4,300 (8.3%) were called active. Cut-off read from the data, not from the text of the source: active = survival mostly below about 52% (no sharp cut-off); inactive = mostly above about 56%. The entries come from a sample that favours actives as a whole.

test system: DeltatarO mutant; assay: S. aureus survival, RN4220 and DeltatarO strains – OD600, teichoic acid synthesis inhibitors, primary screen (AID 463173); settings: S. aureus RN4220 wild type/DeltatarO growth, OD600, 18 h, stronger effect = lower value, screened at 18.75 µg/mL (by protocol)

Row | Compound | survival
1 | CCOC(=O)CCN(c1ccccc1)S(=O)(=O)c1ccc2[nH]c(=O)ccc2c1 | 95% (inactive)
2 | COc1ccc(CCn2c(=O)c3ccccc3n(CC(=O)Nc3cccc(C)c3)c2=O)cc1OC | 83% (inactive)
3 | Cc1ccc(S(=O)(=O)c2nnn3c2nc(NC2CCCCC2)c2sccc23)cc1 | 109% (inactive)
4 | COc1ccc(S(=O)(=O)Nc2ccc3oc4c(c3c2)C(=O)CC(C)(C)C4)cc1 | 159% (inactive)
5 | COc1ccc(NC(=O)CS(=O)CC(=O)NC2CCCc3ccccc32)cc1 (stereo not drawn) | 60% (inactive)
6 | Cc1ccc(N2C(=O)N(CC(=O)C(C)(C)C)c3ccccc3S2(=O)=O)cc1C | 91% (inactive)
7 | CCOc1ccc2[nH]c(=O)c(CN(Cc3ccccc3)C(=O)N3CCOCC3)cc2c1 | 105% (inactive)
8 | CCC1CCCCN1CC(=O)N1CCCc2c1c(=O)oc1ccc(OCc3ccccc3)cc21 (stereo not drawn) | 18% (active)
9 | Cc1cccc(N2CCN(C(=O)c3ccc4c(c3)N(Cc3ccccc3)C(=O)c3ccccc3S4(=O)=O)CC2C)c1 (stereo not drawn) | 63% (inactive)
10 | COc1ccc(-n2c(SCC(=O)NCc3ccco3)nc3c([nH]c4ccccc43)c2=O)cc1 | 102% (inactive)
11 | CC(C)CS(=O)(=O)c1oc(-c2ccc(F)cc2)nc1S(=O)(=O)c1ccccc1 | -4% (active)
12 | Cc1nc2nc(SCC(=O)NCc3ccccc3)nn2c(C)c1Cc1ccccc1Cl | 147% (inactive)
13 | Cc1cccc(C)c1OCc1cc(=O)n2c3c(sc2n1)CCCC3 | -17% (active)
14 | CCOCCCNC(=O)c1c(NC(=O)c2cc(=O)c3ccccc3o2)sc2c1CCC2 | 48% (inactive)
15 | CC(=O)c1cccc(NC(=O)c2ccc3c(c2)CCN3S(=O)(=O)c2ccccc2)c1 | 44% (active)
16 | CS(=O)(=O)c1ccc(-c2nnc(NC(=O)c3ccc4c(c3)OCCO4)o2)cc1 | 60% (inactive)
17 | Cc1cc(C)c2c(CC(=O)Nc3ccc(S(=O)(=O)N4CCCCC4)cc3)coc2c1 | 76% (inactive)
18 | COc1ccc(NC(=O)C(CC(C)C)NS(=O)(=O)c2ccc3c(c2)oc(=O)n3C)cc1Cl (stereo not drawn) | 127% (inactive)
19 | COc1c(Cl)cc(C(=O)Nc2cc(-c3nc4ccccc4[nH]3)ccc2C)cc1Cl | 49% (inactive)
20 | CCc1ccc(NC(=O)C(CC)n2nnc(C(=O)OC)c2C(=O)OC)cc1 (stereo not drawn) | -3% (active)

Row | Compound | survival
21 | CCCn1cc(S(=O)(=O)c2cccc(Cl)c2)c(=O)c2cc(F)c(N3CCOCC3)cc21 | 74% (inactive)
22 | CC1=C(C(=O)Nc2ccccc2C)C(c2ccc[nH]2)n2ncnc2N1 (stereo not drawn) | 102% (inactive)
23 | COc1ccc(CCN(Cc2nc3ccccc3c(=O)[nH]2)C(=O)C(C)C)cc1 | 101% (inactive)
24 | Cc1ccc(-c2nnc(NC3CCCC3)s2)cc1 | 76% (inactive)
25 | N#Cc1c(-n2ncnc2-c2cccc(Br)c2)sc2c1CCCCC2 | 23% (active)
26 | CCOC(=O)c1cnc2c(ccc3ccccc32)c1Nc1ccccc1OCC | 126% (inactive)
27 | Cc1nn2c(C)c(C(=O)N3CCN(c4ccccc4F)CC3)cnc2c1-c1ccc(F)cc1 | 88% (inactive)
28 | Cc1ccc(Cl)cc1-n1c(=O)cc(N2CCN(c3ccc(F)cc3)CC2)[nH]c1=O | 70% (inactive)
29 | Cc1oc2ncn(CC(C)C)c(=O)c2c1C(=O)Nc1cccc(C(F)(F)F)c1 | -1% (active)
30 | Cc1ccc(NC(=O)N2CCN(c3ccc(Cl)c(Cl)c3)CC2)cc1 | 102% (inactive)
31 | Cc1cc2oc(C(=O)Nc3sc4c(c3C(=O)NCc3ccco3)CCC4)cc(=O)c2cc1C | 38% (active)
32 | Cc1ccc(-c2csc(=Nc3ccccc3)n2Cc2ccc3c(c2)OCO3)cc1 | 73% (inactive)
33 | CC1CCC(NC(=O)c2ccc3c(c2)N(Cc2ccccc2)C(=O)c2ccccc2S3=O)CC1 (stereo not drawn) | 104% (inactive)
34 | CSc1ccc(CCNC(=O)c2cc3cc4cc(C)ccc4nc3s2)cc1 | 144% (inactive)
35 | CCCCOc1ccc(C(=O)NCCc2csc(-c3ccc(OC)cc3)n2)cc1 | 108% (inactive)
36 | COc1cc(-c2nnc(SCC(=O)N3CCCc4ccccc43)o2)cc(OC)c1OC | 66% (inactive)
37 | Cc1ccsc1CN(C(=O)COc1cccc(C)c1C)C1CCS(=O)(=O)C1 (stereo not drawn) | 82% (inactive)
38 | O=C(Nc1ccccc1F)c1ccc2c(Cl)c3c(nc2c1)CCC3 | 21% (active)
39 | COc1nnc(-c2ccc(N3CCCCC3)c(NC(=O)c3ccccc3Cl)c2)c2ccccc12 | -1% (active)
40 | COc1ccc(-c2cc(C(F)(F)F)nc(S(C)(=O)=O)n2)cc1 | 83% (inactive)

Row | Compound | survival
41 | COc1ccc(C(=O)N2CCC(C(=O)Nc3ccc(Cl)cc3)CC2)cc1 | 127% (inactive)
42 | CCOC(=O)c1ccc2nc(C)cc(Nc3cccc(C(=O)O)c3)c2c1 | 173% (inactive)
43 | COC(=O)c1cc2sccc2n1Cc1nc(-c2ccc(Cl)cc2)oc1C | 90% (inactive)
44 | CCOc1ccc(CNC(=O)Cn2cc3c(n2)-c2c(oc(C(=O)N4CCOCC4)c2C)CC3)cc1 | 72% (inactive)
45 | CC(=O)N(C)c1nc(-c2ccccc2)cs1 | 80% (inactive)
46 | CCOC(=O)C1=C(CS(=O)(=O)c2ccc(F)cc2)NC(=O)NC1c1ccc(OCC)c(OC)c1 (stereo not drawn) | 119% (inactive)
47 | Cc1ccc(C(=O)Nc2sc3c(c2C(=O)NCc2ccco2)CCC(C(C)(C)C)C3)cc1 (stereo not drawn) | 64% (inactive)
48 | COc1ccccc1Cn1ccn(Cc2c(F)cccc2Cl)c(=O)c1=O | 110% (inactive)
49 | CN1CCN(C(CNC(=O)C(=O)Nc2ccccc2)c2ccc3c(c2)OCO3)CC1 (stereo not drawn) | 67% (inactive)
50 | CCCOc1ccc(C(=O)N(Cc2ccc(Cl)cc2)Cc2ccco2)cc1 | 50% (inactive)
51 | Cc1ccc(NC(=O)CSc2nc3ccc(NC(=O)COc4ccc(C)cc4)cc3s2)cc1 | 83% (inactive)
52 | COC(=O)CN1C(=O)CSc2ccc(S(=O)(=O)Nc3cccc(Br)c3)cc21 | 37% (active)
53 | CC1Cc2ccccc2N1C(=O)CSc1nnnn1Cc1ccccc1 (stereo not drawn) | 91% (inactive)
54 | CCS(=O)(=O)N1CCc2cc(C(=O)Nc3ccc(OC)c(Cl)c3)ccc21 | 47% (inactive)
55 | Cc1ccc2c(CC(=O)Nc3c(C(=O)Nc4cccc(Cl)c4)oc4ccccc34)coc2c1C | 62% (inactive)
56 | Cc1ccc(CCNC(=O)NCc2noc3ccccc23)cc1 | 102% (inactive)
57 | Cc1ccc(N2C(=O)C(CC(=O)Nc3ccccc3)N(CCC3=CCCCC3)C2=O)cc1 (stereo not drawn) | 67% (inactive)
58 | CC(CNC(=O)c1ccc2c(c1)nc1n2CCCCC1)c1ccccc1 (stereo not drawn) | 62% (inactive)
